Among all 1,400 compounds or so, about 380 (27%) were called active. Some of the results follow. Values without a mark were called inactive.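 Rule for the calls: active = mean inhibition above 50% across duplicate retests at 10 µM; inactive = the rest.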
assay: yeast NALP1 reporter signal suppression – S. cerevisiae, luminescence, single concentration, NALP1 inhibitor project, confirmation (AID 488841);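 note: plate controls were DMSO in galactose medium for no effect and cells in plain SD medium for full effect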; conditions: S. cerevisiae NALP1/ASC/Caspase-1 reporter, beta-gal luminescence; at 10 µM; active compounds read high

Q: With CC12CCC(C(=O)O)(C/C1=N\O)C2(C)C (stereo unspecified) as the compound, how does the inhibition read?
A: 15%

Q: Which inhibition does the source give for Nc1ccc2c(c1)C/C(=C/c1ccco1)C2=O here?
A: 18.6%

Q: Which inhibition does the source give for COc1ccc2nc3oc(C(=O)Nc4ccc(OC)c(OC)c4)cc3cc2c1 here?
A: 23.6%

Q: With CC(C)COC(=O)Nc1nnc(SCc2ccccc2F)s1 as the compound, how does the inhibition read?
A: 49.2%

Q: Which inhibition does the source give for CS(=O)(=O)N(Cc1ccccc1)c1ccc(C(=O)Nc2ccc3c(c2)OCO3)cc1 here?
A: 33.1%

Q: Which inhibition does the source give for O=C(COC(=O)Cc1c(F)cccc1Cl)NCCC1=CCCCC1 here?
A: 37.5%

Q: For O=C(CN1CCN(c2ccccc2)CC1)Nc1ccc2c(c1)CCC2, which inhibition is on record?
A: 22.7%

Q: Which inhibition does the source give for CC(NC(=O)/C(C#N)=C/c1ccc(Cl)c([N+](=O)[O-])c1)c1ccccc1 (stereo unspecified) here?
A: 51.1% (active)

Q: For O=C(NCc1cccnc1)C1CCN(S(=O)(=O)c2cccnc2)CC1, which inhibition is on record?
A: 33.3%

Q: With Cc1[nH][nH]c(=O)c1C(c1ccc(-c2ccc(Cl)c(Cl)c2)o1)c1c(C)[nH][nH]c1=O as the compound, how does the inhibition read?
A: 24.6%

Q: With COc1ccccc1NC(=O)c1ccc(C)s1 as the compound, how does the inhibition read?
A: 38.7%

Q: Which inhibition does the source give for COc1ccc(CNCCC(c2ccc(F)cc2)c2ccc(OC)cc2)cc1 (stereo unspecified) here?
A: 65.8% (active)

Q: Which inhibition does the source give for CC1CCCN(c2nc(NCc3ccco3)nc(N)c2[N+](=O)[O-])C1 (stereo unspecified) here?
A: 55.1% (active)

Q: Which inhibition does the source give for COc1cccc(NC(=O)Cn2cnc3sc(C)c(S(=O)(=O)N4CCCCC4)c3c2=O)c1 here?
A: 20.9%

Q: With COC(=O)c1ccc(/C=C(\C#N)C(=O)NC(C)c2ccccc2)cc1 (stereo unspecified) as the compound, how does the inhibition read?
A: 23.2%

Q: With CCCCOc1ccccc1NC(=O)c1ccco1 as the compound, how does the inhibition read?
A: 34.8%

Q: Which inhibition does the source give for CCOC(=O)/C(=N\Nc1ccc(Cl)cc1)c1csc(Nc2ccccc2)n1 here?
A: 27.4%

Q: Which inhibition does the source give for COC(=O)/C(=N/Nc1ccc(C)cc1)N1CCCc2ccccc21 here?
A: 32%

Q: For COC(=O)c1ccccc1NC(=O)C1CCN(C(=O)c2cc(OC)cc(OC)c2)CC1, which inhibition is on record?
A: 20.4%

Q: Which inhibition does the source give for CCn1ncc([N+](=O)[O-])c1C(=O)Nc1ccc(C(=O)N2CCCCC2)cc1 here?
A: 32.5%

Q: With CCOC(=O)c1c(-c2ccccc2)nc2ccccn12 as the compound, how does the inhibition read?
A: 99.4% (active)

Q: Which inhibition does the source give for COc1cc(Cc2cnc(N)nc2N)cc(OC)c1OC here?
A: 24.9%

Q: With CCOC(=O)c1nnc(-c2ccc(C)cc2)nc1Sc1ccc(Cl)cc1 as the compound, how does the inhibition read?
A: 10.3%

Q: Which inhibition does the source give for Cc1ccsc1/C=N/n1c(-c2ccccn2)n[nH]c1=S here?
A: 37.9%

Q: Which inhibition does the source give for O=C(NC(=O)N1CCN(c2ccc(F)cc2)CC1)c1ccccc1 here?
A: 32.6%

Q: For COc1ccc(CNc2nc(C)c([N+](=O)[O-])c(C)c2C#N)cc1, which inhibition is on record?
A: 29.2%

Q: With OCCn1c(-c2ccc(F)cc2)csc1=Nc1ccccc1 as the compound, how does the inhibition read?
A: 27.4%

Q: Which inhibition does the source give for C(#Cc1ccc(C#CCN2CCCC2)cc1)CN1CCCC1 here?
A: 17.6%

Q: For O=C(Nc1cc(N2CCOCC2)ncn1)NC1(C(F)(F)F)Oc2ccc(Cl)cc2O1 (stereo unspecified), which inhibition is on record?
A: 30.7%

Q: For c1csc(C2Nc3ccccc3-c3nc4ccccc4n32)c1 (stereo unspecified), which inhibition is on record?
A: 31.5%

Q: With CC1CCCC(NC(=O)C2CCN(S(=O)(=O)N3CCCCC3)CC2)C1C (stereo unspecified) as the compound, how does the inhibition read?
A: 26.3%

Q: For COCc1cc(=O)[nH]c(/N=C(\N)Nc2cccc(C)c2)n1, which inhibition is on record?
A: 21.6%

Q: For O=S(=O)(NC1CCCCC1)c1ccc(F)c2ccccc12, which inhibition is on record?
A: 51.6% (active)

Q: With CN1CCN(C(=O)CSc2nc3c(c(=O)n(C)c(=O)n3C)n2C)CC1 as the compound, how does the inhibition read?
A: 29.1%

Q: With Cc1nc([N+](=O)[O-])c(Br)n1CC(=O)c1ccc(Cl)cc1 as the compound, how does the inhibition read?
A: 37.6%

Q: For CNCc1ccccc1Sc1cc(O)ccc1O, which inhibition is on record?
A: 26.8%

Q: For O=C(Nc1cc(Cl)ccc1-n1cncn1)c1ccc([N+](=O)[O-])s1, which inhibition is on record?
A: 90.7% (active)

Q: With Cc1ccc(-n2nnnc2C(Cl)c2nnnn2-c2ccc(C)cc2)cc1 as the compound, how does the inhibition read?
A: 71.5% (active)

Q: Which inhibition does the source give for Cc1cc(Br)ccc1OCCCCN1CCC(C)CC1 here?
A: 52.2% (active)

Q: Which inhibition does the source give for Cc1nc(NC(=O)CCc2ccccc2)ccc1Br here?
A: 64% (active)

Q: Which inhibition does the source give for O=C(CSC1=NS(=O)(=O)c2ccccc21)Nc1ccccc1 here?
A: 37%

Q: Which inhibition does the source give for CN(C)CCCN(C(=O)c1ccc2c(c1)CCCC2)c1nc2ccc(Cl)cc2s1 here?
A: 78.2% (active)

Q: For CCOC(=O)CCCNC(=O)COC(=O)c1ccc(O)cc1, which inhibition is on record?
A: 23.1%

Q: For Cc1cccc(C)c1OCCNC(=O)CCC(=O)c1ccccc1, which inhibition is on record?
A: 33.9%

Q: Which inhibition does the source give for Cc1cc(NC(=O)/C=C/c2ccccc2Cl)no1 here?
A: 46.5%

Q: Which inhibition does the source give for O=C(NN1C(=O)c2cc(Br)ccc2NC1c1cc(Br)cc(Br)c1O)c1ccncc1 (stereo unspecified) here?
A: 64.8% (active)

Q: For CC1CCCC(C)N1C(=O)CN1CCN(c2nc(-c3ccc(F)cc3)cs2)CC1 (stereo unspecified), which inhibition is on record?
A: 19.6%

Q: For Cc1cc(C=C2C(=O)c3ccccc3C2=O)c(C)n1C, which inhibition is on record?
A: 39%

Q: For Cc1cccc(OCCCSc2nc3ccc(C)cc3[nH]2)c1, which inhibition is on record?
A: 56.4% (active)

Q: For CC1(C)COC(/C=C/c2ccc([N+](=O)[O-])cc2)=N1, which inhibition is on record?
A: 74.7% (active)

Q: With CC(C)c1ccc(N2C(=O)CC(Sc3ncn[nH]3)C2=O)cc1 (stereo unspecified) as the compound, how does the inhibition read?
A: 48.5%

Q: Which inhibition does the source give for CC[N+]1(CC)CC2=Cc3c(ccc4ccccc34)CC2C1 (stereo unspecified) here?
A: 14.5%

Q: Which inhibition does the source give for CCOc1ccc(C2N(c3ccc(F)cc3)C(=O)C3CCCN32)cc1 (stereo unspecified) here?
A: 16.4%

Q: With O=C(c1cccc(F)c1)N1CCN(c2cc(N3CCCCC3)c(F)cc2[N+](=O)[O-])CC1 as the compound, how does the inhibition read?
A: 46.2%

Q: For COc1ccc(OCCCC(=O)Oc2ccc(OC)cc2)cc1, which inhibition is on record?
A: 42.6%

Q: With Cc1cccc(/C=N/n2c(-c3cc(-c4ccccc4)n[nH]3)n[nH]c2=S)c1 as the compound, how does the inhibition read?
A: 27.3%

Q: With COc1ccc(NC(=O)CC2Sc3ncnn3C2=O)cc1 (stereo unspecified) as the compound, how does the inhibition read?
A: 59% (active)

Q: With Cn1nc(-c2ccc(Cl)cc2)nc2c(=O)n(C)c(=O)nc1-2 as the compound, how does the inhibition read?
A: 97.7% (active)

Q: With CCOCCCn1c(=NC(C)=O)c(C(=O)OCC)cc2c(=O)n3ccccc3nc21 as the compound, how does the inhibition read?
A: 23.1%

Q: Which inhibition does the source give for COc1cccc(CNc2ccc3c(c2)CCC3)c1 here?
A: 34.2%

Q: For C=CCc1ccc(OCCCOc2ccc(C)cc2OC)c(OC)c1, which inhibition is on record?
A: 30.9%

Q: With CC(NCCC(c1ccccc1)c1ccccc1)c1ccccc1 (stereo unspecified) as the compound, how does the inhibition read?
A: 50.5% (active)

Q: For Nc1c(C(=O)NCc2ccc3c(c2)OCO3)nnn1-c1ccc(OC(F)(F)F)cc1, which inhibition is on record?
A: 31.3%

Q: Which inhibition does the source give for O=C(NCc1ccco1)c1cnn2c1NC(c1ccc(Br)cc1)CC2C(F)(F)F (stereo unspecified) here?
A: 50.6% (active)

Q: With CCc1oc2ccccc2c1C(=O)CCN1CCCCC1 as the compound, how does the inhibition read?
A: 37.6%

Q: Which inhibition does the source give for CCCCCCCCCCCCCCCC[n+]1cccc(C(=O)N(CC)CC)c1 here?
A: 80.4% (active)

Q: With CC1=C(C(=O)Nc2ccc(Cl)cc2)C(c2ccncc2)C(C#N)=C(SCC(N)=O)N1 (stereo unspecified) as the compound, how does the inhibition read?
A: 32.1%

Q: With CCOC(=O)C1CCCCN1Cc1cccc(F)c1 (stereo unspecified) as the compound, how does the inhibition read?
A: 19.9%

Q: For COc1cccc(C(=O)N2CCCC(c3nc(-c4cccs4)no3)C2)c1 (stereo unspecified), which inhibition is on record?
A: 29.9%

Q: With O=C(Nc1nc2ccccc2s1)C1c2ccccc2Oc2ccccc21 as the compound, how does the inhibition read?
A: 45.9%

Q: Which inhibition does the source give for CC(OC(=O)Cc1c(F)cccc1Cl)C(=O)NCCC1=CCCCC1 (stereo unspecified) here?
A: 46.2%

Q: Which inhibition does the source give for CC(C)CCN(C(=O)Nc1ccccc1)C(C)c1cccs1 (stereo unspecified) here?
A: 29.9%

Q: With CCOC(=O)c1cnc2ccccc2c1Nc1cc(C(=O)O)ccc1C as the compound, how does the inhibition read?
A: 26.6%

Q: With CC(=O)c1ccc(S(=O)(=O)N2CCCC2)cc1 as the compound, how does the inhibition read?
A: 23.6%

Q: For COc1ccccc1C/C(N)=N/OC(=O)c1cccc([N+](=O)[O-])c1C, which inhibition is on record?
A: 37.2%

Q: Which inhibition does the source give for COC(=O)Nc1nc(C)c(C(=O)c2ccccc2)s1 here?
A: 44.9%

Q: Which inhibition does the source give for O=C(c1ccc(COc2ccccc2Br)cc1)N1CCCCC1 here?
A: 36.5%

Q: For COc1cc(Br)cc(C=Nc2cccc(C(F)(F)F)c2)c1O, which inhibition is on record?
A: 11.4%

Q: With Cc1ccc(/C=C/C(=O)NCc2ccc3c(c2)OCO3)o1 as the compound, how does the inhibition read?
A: 36%

Q: Which inhibition does the source give for COc1ccc(/C=N/OC(=O)Nc2ccccc2)cc1[N+](=O)[O-] here?
A: 23.2%

Q: For COc1ccc(CNc2cccc(F)c2)cc1Br, which inhibition is on record?
A: 62% (active)

Q: With Nc1ccc(Oc2cccc(Oc3ccc(N)cc3)c2)cc1 as the compound, how does the inhibition read?
A: 50.5% (active)

Q: For CC(=O)Nc1ccc2nc(CN3CCC(CO)(CCc4ccccc4)CC3)ccc2c1, which inhibition is on record?
A: 34.5%

Q: For C#CCOc1c(Br)cc(/C=N/O)cc1OCC, which inhibition is on record?
A: -19.1%

Q: Which inhibition does the source give for O=S(=O)(CC(CN1CCCC1)N1CCCC1)c1ccc2ccccc2c1 (stereo unspecified) here?
A: 21.4%

Q: For O=[N+]([O-])c1cc(S(=O)(=O)N2CCCCCC2)ccc1F, which inhibition is on record?
A: 74.7% (active)

Q: With COc1cc(/C=C2\SC(=Nc3ccc(F)cc3)N(c3ccc(F)cc3)C2=O)ccc1OCC(=O)O as the compound, how does the inhibition read?
A: 26.6%

Q: For CCCCC(=O)Nc1ccc(C(=O)NNC(=S)NC(=O)c2ccco2)cc1, which inhibition is on record?
A: 42.2%

Q: For COc1ccc2c(c1)CC/C(=C/c1ccco1)C2=O, which inhibition is on record?
A: 71.4% (active)

Q: Which inhibition does the source give for COCCNC(=O)CCc1ccc(S(=O)(=O)Nc2ccc(C)cc2)cc1 here?
A: 25.8%

Q: For Cc1cc(C)cc(NS(=O)(=O)c2ccc(NC(=O)C3CCCCC3C(=O)O)cc2)c1 (stereo unspecified), which inhibition is on record?
A: 35.4%

Q: Which inhibition does the source give for Cc1ccc(/C(COc2ccccc2O)=N\O)cc1 here?
A: 44%

Q: With N#Cc1ccc(Oc2nc(Nc3ccc(F)cc3)nc(N3CCCC3)n2)cc1 as the compound, how does the inhibition read?
A: 29.6%

Q: For CCOC(=O)c1c(C)[nH]c2c1-c1ccccc1C(=O)C2=O, which inhibition is on record?
A: 25.1%

Q: With O=C(NC1CCCC1)C(c1ccccn1)N(C(=O)c1csnn1)C1CC1 (stereo unspecified) as the compound, how does the inhibition read?
A: 18.6%

Q: With COc1ccc2cc(/C=N/O)c(Cl)nc2c1 as the compound, how does the inhibition read?
A: 46.1%

Q: For Cc1cccc(/C(N)=N/OC(=O)c2ccc(Cl)cc2Cl)c1, which inhibition is on record?
A: 21.6%

Q: With O=C1C=CC(=O)N1c1ccc(N2CCCCC2)cc1 as the compound, how does the inhibition read?
A: 70.8% (active)

Q: For COc1cc(C2SCC(=O)N2CCCN(C)C)cc(OC)c1OC (stereo unspecified), which inhibition is on record?
A: 17.5%

Q: Which inhibition does the source give for O=C1C=CC(=O)N1c1ccc(OC(F)F)cc1 here?
A: 59.8% (active)

Q: With CCOc1ccc(S(=O)(=O)N2c3ccccc3CC2C)cc1 (stereo unspecified) as the compound, how does the inhibition read?
A: 54.5% (active)
